Several values for one entry are separate records, joined by “and”; a condition that tells them apart may be missing. Equal values may be shown once. Results filed as inconclusive are left out. A number with no mark means an inactive call. Activity calls are given as the source filed them. The call rests on the fitted dose curve; in most records, active means well fitted curve in the direction sought with a large enough effect in the repeat runs; inconclusive means weak or mixed curves; inactive means no such curve, though single readings can be large; an effect the other way counts as inactive or inconclusive.
Further: nearly all actives have a fitted effect of over 50% in size.
On the % scale 0 is the no-effect control and ±100 the full control effect; potency means the concentration at half of the fitted maximal effect.

Tested on in the first assay: not listed separately
In words: qHTS assay to identify small molecule antagonists of the retinoid-related orphan receptor gamma (ROR-gamma) signaling pathway - cell viability counter screen (AID 1159520). The following applies: Tet-on RORgamma CHO cells viability, ATP luminescence, 16 h; series mostly up to 92.4 µM; activity, negative = cytotoxicity: at the top concentration. Put shortly:
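Tet-on ROR gamma CHO cells were given compounds for 2 hr, then doxycycline hyclate at 1 uM final, and incubated 16 hr at 37 C. Viability was measured as ATP content by CellTiter-Glo luminescence.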
(In general: Quantitative high-throughput screening tests each substance at several concentrations.)
Regarding `CCN(CC)C(=S)[S-].CCN(CC)C(=S)[S-].[Zn+2]`, the Potency was 5.4 µM (active).

With `Cc1ccc(OP(=O)(Oc2ccccc2)Oc2ccccc2)cc1`, the “activity, negative = cytotoxicity” value was -11.2%.

As for `CCOCn1c(-c2ccc(Cl)cc2)c(C#N)c(Br)c1C(F)(F)F`, the Potency is 9.69 µM (active).

As to `CCCCN(CCCC)C(=S)[S-].CCCCN(CCCC)C(=S)[S-].[Zn+2]`, the “activity, negative = cytotoxicity” value was 2.36%.

Turning to `CC(C)OC(=O)C(O)(c1ccc(Cl)cc1)c1ccc(Cl)cc1`, the Potency is 68.6 µM (active).

Regarding `COC(=O)N(C(=O)N1CO[C@@]2(C(=O)OC)Cc3cc(Cl)ccc3C2=N1)c1ccc(OC(F)(F)F)cc1`, the “activity, negative = cytotoxicity” value was -7.96%.

The target of another assay is Nuclear receptor ROR-gamma (Homo sapiens) (UniProt P51449). In words: qHTS assay to identify small molecule antagonists of the retinoid-related orphan receptor gamma (ROR-gamma) signaling pathway (AID 1159521;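 on activity change, negative = inhibition: CHO cells with doxycycline inducible ROR-gamma driving an RORE luciferase reporter; top concentration of the series differs between compounds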). Particulars: Tet-on RORgamma CHO cells, RORE-luciferase, 16 h; series mostly up to 92.4 µM; activity change, negative = inhibition: at the top concentration. In short, it runs like this: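 CHO cells expressing RORγ under a TET-on promoter, luciferase under RORE control. Dox 1 uM final, 16 h; compounds added 2 h prior. Luminescence decrease measured.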
On to `CCCSP(=O)(OCC)SCCC`, for which the “activity change, negative = inhibition” value is 14.8%.

In the case of `CCCCCCCCCCCCCCCCCCn1cc[n+](C)c1`, the Potency was 3.05 µM (active).

Regarding `CC(C)CC(C)Nc1ccc(Nc2ccccc2)cc1` (centres undefined), the Potency is 47.7 µM (active).

As to `CC1(c2ccc(Oc3ccccc3)cc2)OC(=O)N(Nc2ccccc2)C1=O` (centres undefined), the Potency was 6.15 µM (active).

Turning to `C[C@H]1O[C@@H](O[C@H]2[C@@H](O)C[C@H](O[C@H]3[C@@H](O)C[C@H](O[C@H]4CC[C@@]5(C)[C@H](CC[C@@H]6[C@@H]5CC[C@]5(C)[C@@H](C7=CC(=O)OC7)CC[C@]65O)C4)O[C@@H]3C)O[C@@H]2C)C[C@H](O)[C@@H]1O`, the Potency is 5.48 µM (active) and 16.8 µM (active).

For the molecule `CN(C)c1ccc(N=Nc2ccccc2)cc1`, the “activity change, negative = inhibition” value was -29.9%.

With `COc1ccc(OC)c(CC(C)N)c1` (centres undefined), the “activity change, negative = inhibition” value was 5.96%.

In the case of `CCOP(=O)(NC(C)C)Oc1ccc(SC)c(C)c1` (centres undefined), the Potency was 9.69 µM (active).

Consider `CCCCCCCCCCCCCN1CC(C)OC(C)C1` (centres undefined), for which the “activity change, negative = inhibition” value is 4.36%.

On to `O=[N+]([O-])c1ccc2ccc3cccc4ccc1c2c34`, for which the “activity change, negative = inhibition” value was 10.6%.

Regarding `Clc1ccc(C(c2ccc(Cl)cc2)C(Cl)(Cl)Cl)cc1`, the Potency is 61.6 µM (active).

Regarding `CCc1nn(C)c(C(=O)NCc2ccc(C(C)(C)C)cc2)c1Cl`, the Potency is 0.545 µM (active).

With `Nc1ccccc1C(=O)OC/C=C/c1ccccc1`, the “activity change, negative = inhibition” value was -5.75%.

With `O=c1c(C2CC(c3ccc(-c4ccc(Br)cc4)cc3)Cc3ccccc32)c(O)sc2ccccc12` (centres undefined), the Potency was 2.66 µM (active).

As for `COP(=O)(OC)SCn1c(=O)oc2cc(Cl)cnc21`, the “activity change, negative = inhibition” value was 8.5%.

Turning to `CC(C)C1CCC(Cc2ccc(Cl)cc2)C1(O)Cn1cncn1` (centres undefined), the Potency is 30.3 µM (active).

As for `O=C(CCl)Nc1ccccc1`, the Potency was 21.7 µM (active).

In the case of `N#CSCSC#N`, the Potency was 12.1 µM (active).

For the molecule `COC12CC[C@@]3(C[C@@H]1C(C)(O)C(C)(C)C)[C@H]1Cc4ccc(O)c5c4[C@@]3(CCN1CC1CC1)[C@H]2O5` (some centres undefined), the Potency was 54.1 µM (active).

For the molecule `CCOP(=S)(OCC)OC(Cl)C(Cl)(Cl)Cl` (centres undefined), the “activity change, negative = inhibition” value was -0.714%.

With `O=c1ssc(Cl)c1Cl`, the Potency was 17.2 µM (active).

With `CCN(CC)c1c([N+](=O)[O-])cc(C(F)(F)F)c(N)c1[N+](=O)[O-]`, the Potency is 27.3 µM (active).

With `C[C@H]1CC[C@@H]2[C@@H](C)[C@H]3[C@H](C[C@H]4[C@@H]5CC=C6CC(O[C@@H]7O[C@H](CO)[C@H](O)[C@H](O[C@@H]8O[C@H](CO)[C@@H](O)[C@H](O)[C@H]8O)[C@H]7O[C@H]7O[C@@H](C)[C@H](O)[C@@H](O)[C@H]7O)CC[C@]6(C)[C@H]5CC[C@]34C)N2C1` (some centres undefined), the “activity change, negative = inhibition” value is 24.6%.

Regarding `CCOC(=O)OC1=C(c2cc(C)ccc2C)C(=O)NC12CCC(OC)CC2` (centres undefined), the “activity change, negative = inhibition” value is -18.7%.

Take `CCN(CC)C(=S)[S-].CCN(CC)C(=S)[S-].[Zn+2]`: the Potency is 0.856 µM (active).

Turning to `CCOCn1c(-c2ccc(Cl)cc2)c(C#N)c(Br)c1C(F)(F)F`, the Potency was 0.686 µM (active).

`CCCCN(CCCC)C(=S)[S-].CCCCN(CCCC)C(=S)[S-].[Zn+2]`: the Potency was 13.7 µM (active).

Take `CC(C)OC(=O)C(O)(c1ccc(Cl)cc1)c1ccc(Cl)cc1`: the Potency was 54.5 µM (active).

For the origin of these results see PubChem BioAssay (Tox21).
